Test results: PubChem BioAssay
Activity calls are given as the source filed them. Unless noted, how the calls were made is not given here.

Legend:
[1] = test system: Wnt5a (protein binding on small-molecule microarray); experiment: Wnt5a binders on small-molecule microarray, primary screen, biophysical, 635/667 nm fluorescence (AID 1142); conditions: 635 nm fluorescence, higher = more signal;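 further: fluorescence read at 667 nm with signal to noise per printed feature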
[2] = cell viability in Huh7 cells, primary screen, cytotoxicity control for HCV replication inhibitor project, CellTiter-Glo luminescence, basal, 48 h (AID 1143); conditions: Huh7 HCV replicon, higher = more signal, called active from +8 up or from −8 down;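 further: Huh7 hepatoma cells carrying a hepatitis C replication reporter with no stimulus; test concentration not given here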
[3] = P. aeruginosa biofilm formation inhibitors, primary screen, PAO1 strain, BacTiter-Glo luminescence, LB-PBS (AID 1144); conditions: 12 h, higher = more signal
[4] = CREB reporter modulators without forskolin, primary screen, cell-based, PC12, CRE-LacZ reporter, unstimulated (AID 1145); conditions: no forskolin, luminescence, 4.5 h, higher = more signal, called active from +8 up or from −8 down
[5] = CREB reporter modulators under forskolin, primary screen, cell-based, PC12, CRE-LacZ reporter, forskolin-stimulated (AID 1146); conditions: luminescence, 4.5 h, higher = more signal, called active from +8 up or from −8 down;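 further: PC12 cells with 6xCRE LacZ reporter stimulated by forskolin 10 µM; beta-galactosidase reporter signal reflecting CREB driven transcription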
[6] = target: Streptavidin (Streptomyces avidinii) (UniProt P22629); experiment: streptavidin binders on small-molecule microarray, primary screen, artefact control for SMM compound annotation, biophysical, 635/667 nm fluorescence (AID 1147); conditions: streptavidin binding, higher = more signal;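 further: signal reflects streptavidin binding to arrayed compounds as a control protein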
[7] = small-molecule binders of probe aInhba, primary screen, biochemical, small-molecule microarray, 635/667 nm fluorescence (AID 1148); conditions: higher = more signal;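 further: score merges 667nm spot fluorescence with signal-to-noise for antibody binding to printed compounds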
Torsin-1A (Homo sapiens) [8] = target: Torsin-1A (Homo sapiens) (UniProt O14656); experiment: torsin A binders from cell lysate, primary screen, small-molecule microarray, wild-type, 635/667 nm (AID 1149); conditions: COS7 hTOR1A-WT lysate, 635 nm fluorescence, higher = more signal
Torsin-1A (Homo sapiens) [9] = target: Torsin-1A (Homo sapiens) (UniProt O14656); experiment: small-molecule binders of mutant TOR1A in lysate, primary screen, cell lysate, small-molecule microarray, COS7 lysate, 635/667 nm fluorescence (AID 1150); conditions: COS7 hTOR1A mutant lysate, 635 nm fluorescence, higher = more signal;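 further: score pools 667 nm emission and signal to noise measuring lysate protein binding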
[10] = test system: Sonic hedgehog protein (Shh); experiment: small-molecule binders of Shh protein, primary screen, biochemical, small-molecule microarray, 635/667 nm fluorescence (AID 1151); conditions: small-molecule microarray binding, 635 nm fluorescence; higher = more signal;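 further: Shh protein binding to compounds spotted on small-molecule microarray slides; score combines spot fluorescence intensity with signal-to-noise across triplicate slides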

Streptavidin (Streptomyces avidinii), sequence (P22629 whole entry, looked up): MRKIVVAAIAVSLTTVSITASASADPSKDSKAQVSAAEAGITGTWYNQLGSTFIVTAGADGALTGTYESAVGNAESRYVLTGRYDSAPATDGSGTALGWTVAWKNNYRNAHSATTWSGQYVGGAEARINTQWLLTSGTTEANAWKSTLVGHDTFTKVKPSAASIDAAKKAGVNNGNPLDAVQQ
Torsin-1A (Homo sapiens), sequence (O14656 whole entry, looked up): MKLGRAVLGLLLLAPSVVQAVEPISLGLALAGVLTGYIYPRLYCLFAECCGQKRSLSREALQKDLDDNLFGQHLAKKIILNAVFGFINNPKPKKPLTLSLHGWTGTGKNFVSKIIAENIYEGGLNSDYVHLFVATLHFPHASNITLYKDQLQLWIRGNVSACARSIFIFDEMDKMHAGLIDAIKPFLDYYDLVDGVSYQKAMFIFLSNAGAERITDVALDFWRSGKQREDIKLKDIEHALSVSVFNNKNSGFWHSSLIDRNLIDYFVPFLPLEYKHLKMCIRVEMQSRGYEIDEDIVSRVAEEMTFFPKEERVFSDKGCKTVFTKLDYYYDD

Structure (SMILES) | composite z-score [1] | z-score [2] | z-score [3] | z-score [4] | z-score [5] | composite z-score [6] | composite z-score [7] | composite z-score (Torsin-1A (Homo sapiens) [8]) | composite z-score (Torsin-1A (Homo sapiens) [9]) | composite z-score [10]
COc1cc2c(cc1OC)CN(C(=O)[C@H]1[C@@H]3C(=O)O[C@@H](c4ccccc4)[C@@H](c4ccccc4)N3[C@@H](c3ccc(OCCO)cc3)[C@]13C(=O)Nc1ccc(C#CCCO)cc13)CC2 | 0.455 | 0.0229 (inactive) | -0.0983 (inactive) | -0.61 (inactive) | -0.48 (inactive) | 1.31 | 0.659 | 0.272 | 0.764 | 1.62
Cc1ccc(S[C@]2(C(=O)NCC(C)C)CC(=O)N(Cc3ccccc3Cl)[C@@H]2c2ccc(CO)cc2I)cc1 | -0.296 | -0.521 (inactive) | -0.505 (inactive) | -0.904 (inactive) | 0.442 (inactive) | -0.942 | -0.176 | -0.276 | -0.682 | 0.196
CCCC[C@@H]1C[C@H]1[C@@H](NC(=O)c1cccnc1)c1ccc(-c2ccccc2)cc1 | -0.995 | -2.72 (inactive) | -0.327 (inactive) | -0.372 (inactive) | 0.162 (inactive) | -1.02 | -0.251 | -2.78 | -1.29 | -0.822
CO[C@H]1O[C@H](CO)[C@@H](OC(=O)Nc2ccc(C(F)(F)F)cc2)[C@H](OC(=O)Nc2ccc3c(c2)OCO3)[C@H]1OC(=O)Nc1ccc2c(c1)OCO2 | 0.259 | -4.23 (inactive) | 0.558 (inactive) | 1.54 (inactive) | 1.38 (inactive) | 0.656 | 0.234 | 0.201 | 0.746 | 0.99
CCCNC(=O)[C@@]1(c2ccc([N+](=O)[O-])cc2)CC(=O)N(C2CCCCC2)[C@@H]1c1ccc(CO)cc1I | 1.01 | -4.24 (inactive) | -0.326 (inactive) | -0.682 (inactive) | 1.18 (inactive) | 0.277 | 0.306 | 0.224 | 0.451 | 1.85
NC(=O)N1C(=O)C2C(C1=O)C1C=C(c3ccc(CO)cc3)C2C(C2CC2)N1Cc1sc2ccccc2c1Cl (stereo not given) | 0.323 | -3.73 (inactive) | 0.447 (inactive) | 4.42 (inactive) | -1.63 (inactive) | 1.43 | -0.0313 | 1.19 | 0.83 | 1.38
COC(=O)C[C@H]1O[C@]2(C(=O)N(C)c3ccccc32)[C@@H](C)[C@@H]1[Si](C)(C)c1ccc(C)cc1 | 0.139 | -3.88 (inactive) | 0.92 (inactive) | 1.31 (inactive) | -0.73 (inactive) | 0.0785 | -0.0403 | 0.559 | 0.346 | 0.763
